Whole data set: some 5,000 sequences, median “log2 normalized fluorescence” near 0.089, cut for the highest 2% near 0.81. For the sample, the highest values were picked, then their nearest neighbours and some sequences at random.

Chain of MYC (p64);MAX (p21), in MYC:MAX (P01106 16-454, chain 1 of 2): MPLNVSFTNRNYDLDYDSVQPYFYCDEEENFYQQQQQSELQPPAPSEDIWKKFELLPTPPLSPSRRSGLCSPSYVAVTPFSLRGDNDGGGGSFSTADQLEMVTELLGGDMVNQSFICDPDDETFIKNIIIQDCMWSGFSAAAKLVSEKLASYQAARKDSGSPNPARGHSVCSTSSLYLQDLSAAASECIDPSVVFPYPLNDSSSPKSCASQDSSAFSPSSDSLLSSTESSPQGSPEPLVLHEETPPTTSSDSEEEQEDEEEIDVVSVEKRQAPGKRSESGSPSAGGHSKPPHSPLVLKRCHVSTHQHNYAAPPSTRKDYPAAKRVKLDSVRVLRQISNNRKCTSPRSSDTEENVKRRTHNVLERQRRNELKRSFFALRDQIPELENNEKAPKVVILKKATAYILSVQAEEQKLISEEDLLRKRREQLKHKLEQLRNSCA
Chain of MYC (p64);MAX (p21), in MYC:MAX (P61244 other isoform, or with tags, fused parts or gaps |, chain 2 of 2): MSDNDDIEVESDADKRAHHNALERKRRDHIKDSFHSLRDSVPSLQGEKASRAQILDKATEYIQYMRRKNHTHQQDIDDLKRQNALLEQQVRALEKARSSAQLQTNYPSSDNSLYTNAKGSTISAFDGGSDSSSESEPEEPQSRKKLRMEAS

The target of the experiment is MYC (p64);MAX (p21), in MYC:MAX (human;human, UniProt P01106-1;P61244-2 1-439;1-151, |). In words: protein-binding microarray (anti-MAX antibody); PBM: 15 mM Tris-HCl pH 7.5, 100 mM KCl, 0.075% NP40, 7.5 mM beta-mercaptoethanol, 375 ng/ul BSA, 8 ng/ul poly(dA-dT):(dA-dT), 550 ng complex, 60 min, room tempe; high values mean tight binding. Particulars: protein: recombinant;recombinant; tags: 6xHis;6xHis; copies: 1;1; label: 3' end of printed strand (linker) attached to glass slide; dsDNA, one strand shown. In short, it runs like this:
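Recombinant His-tagged human MYC:MAX or MAX:MAX dimers (550 ng, expressed in E. coli) were incubated for 60 min at room temperature in Tris-KCl buffer, pH 7.5, with NP40, BSA and poly(dA-dT) competitor. The custom Agilent glass array held ~5000 unique 12-nt sequences, each spotted in triplicate and made double-stranded by primer extension. Bound protein was detected with anti-MAX and secondary antibodies and scanned at 543 nm. Binding is reported as log2 normalized fluorescence.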
As for “CCGGCTGACCTGACGTATTAATAGCTAAGATTACTATATCGACG”, the binding signal was 0.202 log2 normalized fluorescence.

Take “CCGGCTGACACGTGGAATTAATAGCTAAGATTACTATATCGACG”: the binding signal was 0.698 log2 normalized fluorescence.

On to “CCGGCTGACATGTGGTTTTAATAGCTAAGATTACTATATCGACG”, for which the binding signal is 0.359 log2 normalized fluorescence.

Turning to “CCGGCTGACACGTGTGATTAATAGCTAAGATTACTATATCGACG”, the binding signal was 0.872 log2 normalized fluorescence.

Take “CCGGCTGACTCCAAGTATTAATAGCTAAGATTACTATATCGACG”: the binding signal is 0.0835 log2 normalized fluorescence.

On to “CCGGCTCATACGTGGTATTAATAGCTAAGATTACTATATCGACG”, for which the binding signal is 0.558 log2 normalized fluorescence.

As to “CCGGCAGCCACGTTGTATTAATAGCTAAGATTACTATATCGACG”, the binding signal is 0.643 log2 normalized fluorescence.

With “CCGGCTAATACGTGGTATTAATAGCTAAGATTACTATATCGACG”, the binding signal was 0.38 log2 normalized fluorescence.

In the case of “CCGGCTGAGACGTGGTCTTAATAGCTAAGATTACTATATCGACG”, the binding signal was 0.229 log2 normalized fluorescence.

Turning to “CCGGCTGATGGCCTGTATTAATAGCTAAGATTACTATATCGACG”, the binding signal was 0.18 log2 normalized fluorescence.

As to “CCGGCTGACACGAGGTATTAATAGCTAAGATTACTATATCGACG”, the binding signal was 0.625 log2 normalized fluorescence.

Turning to “CCGGCTGAACCAACGTATTAATAGCTAAGATTACTATATCGACG”, the binding signal is 0.302 log2 normalized fluorescence.

On to “CCGGCTGACCAAGTGTATTAATAGCTAAGATTACTATATCGACG”, for which the binding signal is 0.214 log2 normalized fluorescence.

“CCGGCAGAAACGCGGTATTAATAGCTAAGATTACTATATCGACG”: the binding signal was 0.575 log2 normalized fluorescence.

Turning to “CCGGCTGAACGTGTGTATTAATAGCTAAGATTACTATATCGACG”, the binding signal is 0.493 log2 normalized fluorescence.

“CCGGCTGAGGTCGCGTATTAATAGCTAAGATTACTATATCGACG”: the binding signal is 0.0221 log2 normalized fluorescence.

Take “CCGGCGGACACGTCGTATTAATAGCTAAGATTACTATATCGACG”: the binding signal was 0.287 log2 normalized fluorescence.

As for “CCGGCTGAACGGACGTATTAATAGCTAAGATTACTATATCGACG”, the binding signal is 0.0519 log2 normalized fluorescence.

Consider “CCGGCTGACACGTGGTCTTAATAGCTAAGATTACTATATCGACG”, for which the binding signal is 1.02 log2 normalized fluorescence.

With “CCGGCTGACCTCTGGTATTAATAGCTAAGATTACTATATCGACG”, the binding signal is -0.0273 log2 normalized fluorescence.

Turning to “CCGGCTGAGTGTGAGTATTAATAGCTAAGATTACTATATCGACG”, the binding signal was 0.101 log2 normalized fluorescence.

Regarding “CCGGCTGACACGTAGCATTAATAGCTAAGATTACTATATCGACG”, the binding signal was 0.484 log2 normalized fluorescence.

Turning to “CCGGCTGAAACACAGTATTAATAGCTAAGATTACTATATCGACG”, the binding signal is 0.249 log2 normalized fluorescence.

On to “CCGGCTGGCACCTGGCATTAATAGCTAAGATTACTATATCGACG”, for which the binding signal was 0.319 log2 normalized fluorescence.

On to “CCGGCTGATCCCCCGTATTAATAGCTAAGATTACTATATCGACG”, for which the binding signal is 0.0512 log2 normalized fluorescence.

Regarding “CCGGCTCACACGATGTATTAATAGCTAAGATTACTATATCGACG”, the binding signal is 0.603 log2 normalized fluorescence.

In the case of “CCGGCACGCACGTGGTATTAATAGCTAAGATTACTATATCGACG”, the binding signal was 0.838 log2 normalized fluorescence.

Regarding “CCGGCGCGCACGTGGTATTAATAGCTAAGATTACTATATCGACG”, the binding signal is 0.813 log2 normalized fluorescence.

In the case of “CCGGCCGACAGCCGGTTTTAATAGCTAAGATTACTATATCGACG”, the binding signal was -0.0407 log2 normalized fluorescence.

“CCGGCCTACACGTGGTATTAATAGCTAAGATTACTATATCGACG”: the binding signal was 0.805 log2 normalized fluorescence.

In the case of “CCGGCTGAGACGCGGTTTTAATAGCTAAGATTACTATATCGACG”, the binding signal was 0.131 log2 normalized fluorescence.

Consider “CCGGCTATCACGTGGTATTAATAGCTAAGATTACTATATCGACG”, for which the binding signal was 0.71 log2 normalized fluorescence.

For “CCGGCTGAGAGACGGTATTAATAGCTAAGATTACTATATCGACG”, the binding signal was -0.00994 log2 normalized fluorescence.

These data come from publication PMC5515408, “Sequence-specific DNA binding by MYC/MAX to low-affinity non-E-box motifs”.
